Screening results (PubChem)
CHX counter = affects cycloheximide protein synthesis inhibition readout, counter-screen; 12% of 300,000 active; AID 2314; cell reporter, cycloheximide protein synthesis inhibition counterscreen; max response, %; in the data active = max response mostly above about 13%, no sharp cut-off; inactive = mostly below about 14%; also: read at 38.3 µM for the half of the compounds with a filed dose; 0% is about no effect
Shiga toxin inh = blocks Shiga toxin action in Vero cells; Vero cells, Shiga toxin protein synthesis inhibition reporter; AID 2315; inhibition, % at 38.7 µM; 9.2% of 290,000 active; in the data active = inhibition mostly above about 28%, no sharp cut-off; inactive = mostly below about 43%; also: 0% is about no effect
Pf growth 96h = inhibits malaria parasite growth, 96 h. P. falciparum luciferase reporter growth, 96 h. 6.9% of 320,000 active. AID 504834. Potency, µM (titrated, usually from 28.7 µM), inactives show top-dose activity change, negative = inhibition, most hits filed as inhibitors; also: potency is read from the fitted curve at half-maximal effect; % is scaled to controls: 0 for no effect and ±100 for the full control effect
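Luminescence readout: decreased luciferase signal marks inhibited growth of reporter-expressing P. falciparum in infected red cells (2% hematocrit, 0.05% parasitemia final), exposed to compound two generations (96 h, 37 C, 5% CO2).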
Pf growth 48h = P. falciparum growth inhibition at 48 hours (one generation) | P. falciparum luciferase growth in erythrocytes, 48 h | AID 504832 | Potency, µM (highest dose often 28.7 µM), for inactives: top-dose activity change, negative = inhibition, most hits filed as inhibitors | 5.9% of 310,000 active; also: potency is read from the fitted curve at half-maximal effect; % is scaled to controls: 0 for no effect and ±100 for the full control effect
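Luminescence readout; reporter = integrated firefly luciferase in P. falciparum. RBC culture at 2% hematocrit, 0.1% parasitemia final, 37 C/5% CO2; decreased signal taken as growth inhibition.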
* marks the source's active call; other numbers are inactive results; [ ] = remark or other dose. Most compounds without a hit are left out; they make up all but 21% or so of the library. Unless noted, calls follow the shape of the dose curve; as a rule, active = well fitted inhibition curve with a large enough effect; inconclusive = small, poorly fitted or top-dose-only effect, or another doubt; inactive = no such curve, though single readings can be large or run the other way.

How did CC1CCCC(C)N1C(=O)c1cc(-c2ccc3c(c2)OCO3)on1 (stereo not given) do in these assays?
CHX counter: 54*; Shiga toxin inh: 78*; Pf growth 96h: 22%; Pf growth 48h: 197%

Results for Cc1cc(Br)c(NC(=O)c2c(-c3c(Cl)cccc3Cl)noc2C)c(Br)c1 ?
CHX counter: 1; Shiga toxin inh: -2; Pf growth 96h: 5.9µM*; Pf growth 48h: 10µM*

Results for O=C(NCc1ccc(Cl)cc1Cl)C1CCN(S(=O)(=O)c2ccc3c(c2)OCCCO3)CC1 ?
CHX counter: 19*; Shiga toxin inh: 15; Pf growth 96h: inconclusive; Pf growth 48h: -2%

What do the screens show for `C=Cn1cc[n+](CC(=O)c2ccc(-c3ccccc3)cc2)c1`?
CHX counter: -1; Pf growth 96h: inconclusive; Pf growth 48h: 1.5µM*

Results for Cc1ccccc1OCc1nc2ccccc2[nH]1 ?
CHX counter: 57*; Shiga toxin inh: 62*; Pf growth 96h: 1%; Pf growth 48h: 99%

How did CC(=O)Nc1ccc(S(=O)(=O)N2CC3(C)CC2CC(C)(C)C3)cc1 (stereo not given) do in these assays?
CHX counter: -2; Shiga toxin inh: -12; Pf growth 96h: 2%; Pf growth 48h: -29%

What do the screens show for `O=S(=O)(NCCSc1nnnn1-c1ccccc1)c1cccs1`?
CHX counter: 33*; Shiga toxin inh: 43*; Pf growth 96h: -1%; Pf growth 48h: 42%

How did c1ccc(Cn2c(CNc3nc4ccccc4n3CCN3CCCCC3)nc3ccccc32)cc1 do in these assays?
CHX counter: -2; Shiga toxin inh: -3; Pf growth 96h: -20%; Pf growth 48h: 4.7µM*

How did O=C(/C=C/c1ccc(Cl)cc1)NCc1ccco1 do in these assays?
CHX counter: 25*; Shiga toxin inh: 94*; Pf growth 96h: inconclusive; Pf growth 48h: -30%

How did Nc1ncc(Br)cc1S(=O)(=O)NCCc1ccccc1 do in these assays?
CHX counter: -4; Shiga toxin inh: -5; Pf growth 96h: -21%; Pf growth 48h: 5%

What do the screens show for `Cc1cccc(SC2CCN(Cc3nc(CC4CC4)no3)CC2)c1`?
CHX counter: -2; Shiga toxin inh: -4; Pf growth 96h: -5%; Pf growth 48h: 12%

What do the screens show for `C/C(=N\Nc1cccc(C(=O)O)c1)c1ccc(Cl)s1`?
CHX counter: 68*; Shiga toxin inh: 121*; Pf growth 96h: 119%; Pf growth 48h: 176%

How did CCCCc1nnc2c(N(C)S(=O)(=O)c3ccc(C)cc3)nc3ccccc3n12 do in these assays?
CHX counter: -1; Shiga toxin inh: 8; Pf growth 96h: 12µM*; Pf growth 48h: inconclusive

Results for CN1[C@@H]2CC(OC(=O)[C@@H](CO)c3ccccc3)C[C@@H]1[C@H]1O[C@H]12 (stereo not given in full) ?
Pf growth 96h: inconclusive; Pf growth 48h: -16%

Results for O=C(NCC1CCCO1)c1cc2c(s1)CS(=O)(=O)C2 (stereo not given) ?
CHX counter: 7; Shiga toxin inh: 8; Pf growth 48h: 15%

What do the screens show for `COc1cc(C(CCN2CCOCC2)c2c(OC)cc(OC)c3c(-c4ccccc4)cc(=O)oc23)cc(OC)c1OC` (stereo not given)?
CHX counter: -3; Shiga toxin inh: inactive

Results for CCOc1ccccc1OCCCC(=O)Nc1nc2ccccc2[nH]1 ?
CHX counter: 5; Shiga toxin inh: -2; Pf growth 96h: -3%; Pf growth 48h: 17%

Results for CCOC(=O)CNC(=O)Cn1cnc2c(nnn2-c2ccccc2)c1=O ?
CHX counter: -2; Shiga toxin inh: 15; Pf growth 96h: 49%; Pf growth 48h: 10%

What do the screens show for `CCOC(=O)C(=O)NCC(c1cccs1)S(=O)(=O)c1ccc(C)cc1` (stereo not given)?
Pf growth 96h: inconclusive; Pf growth 48h: -1%

How did O=C(c1cccc2nc3ccccc3nc12)N1CCOCC1 do in these assays?
CHX counter: -1; Shiga toxin inh: 8; Pf growth 96h: 9%; Pf growth 48h: 6%

Results for O=c1[nH]c(Cc2ccccn2)nc2scc(-c3ccccc3Cl)c12 ?
CHX counter: -3; Shiga toxin inh: -2; Pf growth 96h: inconclusive; Pf growth 48h: inconclusive

Results for CCn1c(NCc2ccc(N(C)C)cc2)nc2ccccc21 ?
CHX counter: 30*; Shiga toxin inh: 35*; Pf growth 96h: inconclusive; Pf growth 48h: 47%

What do the screens show for `O=C(CSc1nnc(-c2ccncc2)n1Cc1ccccc1)NC1CCCc2ccccc21` (stereo not given)?
CHX counter: -4; Shiga toxin inh: -17; Pf growth 96h: inconclusive; Pf growth 48h: inconclusive

What do the screens show for `C=CCNC(=O)/C=C/c1c(F)cccc1Cl`?
CHX counter: 29*; Shiga toxin inh: 57*; Pf growth 96h: 16%; Pf growth 48h: 57%

Results for Cc1cc(OC(C)C(=O)NCC2CCCO2)cc(C)c1Cl (stereo not given) ?
CHX counter: -2; Shiga toxin inh: -1; Pf growth 96h: 5.2µM*; Pf growth 48h: 4%

How did CCN1C(=NCCN2CCOCC2)N[C@@H](CCc2ccccc2)C(C(=O)OC)=C1C do in these assays?
CHX counter: 7; Shiga toxin inh: 1; Pf growth 96h: 102%; Pf growth 48h: inconclusive

Results for Cc1ccc(C2=Nc3ccccc3NC(C)(c3ccc(C)o3)C2)o1 (stereo not given) ?
CHX counter: 60*; Shiga toxin inh: 82*; Pf growth 96h: inconclusive; Pf growth 48h: inconclusive

How did CCc1ccccc1OCC(=O)Nc1cc(S(=O)(=O)N(CC)CC)ccc1N1CCOCC1 do in these assays?
Pf growth 96h: 1.2µM*; Pf growth 48h: 1.3µM*

What do the screens show for `CCn1c(=N)n(CC(=O)c2cccc([N+](=O)[O-])c2)c2ccccc21`?
CHX counter: 38*; Shiga toxin inh: 81*; Pf growth 96h: -1%; Pf growth 48h: 68%

How did COC(=O)C1=CNC=C(C(=O)OC)C1c1cccc(OC)c1 do in these assays?
CHX counter: -2; Shiga toxin inh: -10; Pf growth 96h: 30%; Pf growth 48h: inconclusive

Results for O=C(COC(=O)c1cccc(Cl)c1Cl)NCCN1C(=O)CSC1=O ?
CHX counter: 5; Shiga toxin inh: -4; Pf growth 96h: 6%; Pf growth 48h: 10%

Results for O=C1CC(NS(=O)(=O)c2cc(F)ccc2F)CN1c1cccc(F)c1 (stereo not given) ?
Pf growth 96h: 34%; Pf growth 48h: 9%

What do the screens show for `O=C1/C(=C/c2ccc([N+](=O)[O-])cc2)Oc2cc(O)ccc21`?
CHX counter: 40*; Shiga toxin inh: 67*; Pf growth 96h: 41%; Pf growth 48h: 55%

What do the screens show for `O=C(O)CSc1nc2c(cnn2-c2ccccc2)c(=O)n1-c1ccc(Br)cc1`?
CHX counter: -3; Shiga toxin inh: -8; Pf growth 96h: 4%; Pf growth 48h: 1%
